The values that follow come from PubChem BioAssay (NCI).

Test in all cases: NCI-60 one-dose screen, 48 h (100 = growth as untreated, 0 = no growth, -100 = all killed)
The test system of assay [1] is DU-145 prostate. The conditions noted are these: 10 µM unless noted.
Assay [2] has as its system K-562 leukemia. The conditions noted are these: 10 µM unless noted.
Assay [3] has as its system MALME-3M melanoma. The conditions noted are these: 10 µM unless noted.
For assay [4], the system named is MDA-MB-231 breast. The conditions noted are these: 10 µM unless noted.
Assay [5] deals with RXF 393 renal. The conditions noted are these: 10 µM unless noted.
The subject of assay [6] is SF-268 CNS. The conditions noted are these: 10 µM unless noted.
For assay [7], the system named is SF-295 CNS. The conditions noted are these: 10 µM unless noted.
Assay [8] deals with SF-539 CNS. The conditions noted are these: 10 µM unless noted.
Assay [9] concerns UACC-257 melanoma. The conditions noted are these: 10 µM unless noted.
The test system of assay [10] is M14 melanoma. The conditions noted are these: 10 µM unless noted.
Assay [11] has as its system HCT-15 colon. The conditions noted are these: 10 µM unless noted.
Assay [12] concerns HT29 colon. The conditions noted are these: 10 µM unless noted.
Assay [13] relates to SNB-75 CNS. The conditions noted are these: 10 µM unless noted.
For assay [14], the system named is U251 CNS. The conditions noted are these: 10 µM unless noted.
The test system of assay [15] is PC-3 prostate. The conditions noted are these: 10 µM unless noted.
The subject of assay [16] is SK-MEL-5 melanoma. The conditions noted are these: 10 µM unless noted.
Assay [17] has as its system UACC-62 melanoma. The conditions noted are these: 10 µM unless noted.
For assay [18], the system named is LOX IMVI melanoma. The conditions noted are these: 10 µM.
Assay [19] relates to SK-MEL-28 melanoma. The conditions noted are these: 10 µM unless noted.
For assay [20], the system named is SNB-19 CNS. The conditions noted are these: 10 µM unless noted.

Compounds without any hit were thinned out: in the full panel of roughly 83,000, 20% have a hit.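 The endpoint reported here, percent growth, reads 100 for growth as untreated, 0 for no net growth and -100 for all cells dead.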 Values without a mark were called inactive. Calls of active or inactive are those of the source. How the source made its calls: active means growth percent below 10; inactive means the rest.

For `COc1ccc2c(c1)C(=N/N=C(\C)c1ccc(OC)c(S(N)(=O)=O)c1)C(=O)N2`, the growth in [1] is 105%; in assay [2], 103%; in assay [3], 93.7%; in [4], 75.1%; in assay [5] it was 80.4%; in assay [6] it was 97.5%. The growth was 86.4% in assay [7]; 86.8% in [8]; 96.7% in [9]; 92.4% in assay [10]; 98.2% in [11]; 96.3% in assay [12]. For the same compound, the growth was 66.3% in assay [13]; 74.4% in assay [14]; 83.3% in assay [15]; 91.5% in [16]; 77.5% in [17]; 95% in assay [18]. Moreover, the growth in assay [19] was 94.1%.
As for `N/C(=N\N=C\c1ccc([N+](=O)[O-])cc1)c1c(N)nc(=S)[nH]c1-c1ccc(Cl)cc1Cl`, the growth in assay [1] was 115%; in [2], 95%; in assay [3], 73%; in assay [4], 77.5%; in [5] it was 73.1%; in assay [6], 94.9%. The growth was 52.4% in assay [7]; 74.7% in assay [8]; 104% in assay [9]; 102% in assay [10]; 103% in [11]; 116% in assay [12]. The growth in assay [20] was 74.9%; in assay [14], 67%; in assay [15], 96.8%; in assay [16] it was 104%; in assay [17] it was 84.7%; in assay [18] it was 96.5%. For the same compound, the growth in assay [19] is 113%.
Regarding `Cn1cc(NC(=O)c2cc(NC(=O)c3ccc(/C=C/c4ccccc4)cc3)cn2C)cc1C(=O)NCCCN1CCOCC1`, the growth in [1] is 44.4%; in assay [2] it was -41.3% (active); in assay [3], -83.3% (active); in assay [4], -19.9% (active); in assay [5] it was -3.75% (active); in [6] it was 58.6%. Further, the growth is -80.5% (active) in [7]; -98.2% (active) in [8]; 77.9% in assay [9]; -84% (active) in [10]; 7.6% (active) in assay [11]; -88.5% (active) in assay [12]. Also, the growth in assay [20] is 70.4%; in assay [14], -69.2% (active); in assay [15] it was 38.1%; in assay [16] it was -70% (active); in assay [17], -89% (active); in assay [18] it was -97.5% (active). Also, the growth in assay [19] is 32.5%.
`COc1cc2oc(-c3cccc(C(=O)Nc4cccc([N+](=O)[O-])c4)c3)cc(=O)c2c(OC)c1OC`: the growth in [1] is 29.5%; in assay [2], 69.2%; in assay [3], 11.4%; in assay [4] it was 11.5%; in assay [5], -13.4% (active); in assay [6], -3.57% (active). For the same compound, the growth in [7] was -0.211% (active); in [8], 3.56% (active); in assay [9], 31.7%; in [10], 58.2%; in [11], 58.1%; in assay [12] it was 59.9%. The growth is -6.58% (active) in [13]; 23.8% in [14]; 33.3% in assay [15]; 43.4% in assay [16]; 18.4% in assay [17]; 25.3% in assay [19].
Regarding `CCCCCCCCc1ccc(C(=O)Nc2ccc(C)cc2C(=O)O)cc1C`, the growth in assay [1] is 105%; in assay [2], 71.2%; in assay [3], 96.5%; in assay [4] it was 98.1%; in [5], 109%; in assay [6], 99.9%. In addition, the growth was 73.6% in assay [7]; 99.1% in [8]; 95% in [9]; 99.9% in assay [10]; 94% in [11]; 108% in assay [12]. Moreover, the growth in [13] is 92.4%; in assay [14], 88.1%; in assay [15], 84.2%; in assay [16], 94.3%; in [17], 91.3%; in assay [19], 109%.
As to `CCCCSc1nc(Nc2ccc(S(N)(=O)=O)cc2)c(C#N)c(-c2ccc(Cl)cc2)n1`, the growth in assay [1] is 53%; in assay [2], 5.58% (active); in assay [3] it was 22.9%; in assay [4], -36.1% (active); in [5], 16.8%; in [6] it was 69.2%. The growth in assay [7] is 8.15% (active); in [8], -25.2% (active); in [9], 76%; in assay [10], 10.6%; in assay [11], -8.65% (active); in assay [12] it was 8.86% (active). Moreover, the growth was 45.5% in assay [20]; -55.7% (active) in assay [14]; 55.8% in assay [15]; 59.6% in [16]; 48.4% in assay [17]; -99.9% (active) in assay [18]. Besides, in assay [19], the growth was 63%.
For `O=C(COc1ccc(NC(=O)Nc2ccc(Cl)c(Cl)c2)cc1)N=Nc1c(O)[nH]c2ccc(Br)cc12`, the growth in [1] is -30.1% (active); in assay [2], 7.78% (active); in [3], -85.4% (active); in [4], -59.3% (active); in assay [5], -54.3% (active); in assay [6], 1.44% (active). Further, the growth is -68.3% (active) in assay [7]; -90.8% (active) in assay [8]; -76.5% (active) in assay [9]; -63.8% (active) in assay [10]; 27% in assay [11]; -46.2% (active) in assay [12]. In addition, the growth is 7.51% (active) in [13]; -84.7% (active) in [14]; -16.6% (active) in assay [15]; -89% (active) in assay [16]; -35.5% (active) in [17]; -77% (active) in assay [19].
Turning to `Cc1ccc(C(SCCNCc2cc(N(C)C)ccn2)(c2ccccc2)c2ccccc2)cc1`, the growth in assay [1] is -8% (active); in assay [2] it was -42.7% (active); in assay [3], -94.4% (active); in [4] it was -56.9% (active); in assay [5], -47.3% (active); in assay [6], -2.09% (active). For the same compound, the growth is -96.1% (active) in [7]; -99.1% (active) in [8]; -65.4% (active) in assay [9]; -84.3% (active) in assay [10]; -68.8% (active) in [11]; -77.2% (active) in assay [12]. Besides, the growth in [13] was 8.64% (active); in assay [14], -89.3% (active); in [15], -43.4% (active); in assay [16], -100% (active); in [17] it was -64.4% (active); in assay [18] it was -100% (active). The growth in [19] is -95.3% (active).
